Target: T1, Tyrosine-protein kinase ITK/TSK (Homo sapiens) (UniProt Q08881);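 note: values are mean percent inhibition of ITK from the GSK PKIS screen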
T1 sequence (whole entry): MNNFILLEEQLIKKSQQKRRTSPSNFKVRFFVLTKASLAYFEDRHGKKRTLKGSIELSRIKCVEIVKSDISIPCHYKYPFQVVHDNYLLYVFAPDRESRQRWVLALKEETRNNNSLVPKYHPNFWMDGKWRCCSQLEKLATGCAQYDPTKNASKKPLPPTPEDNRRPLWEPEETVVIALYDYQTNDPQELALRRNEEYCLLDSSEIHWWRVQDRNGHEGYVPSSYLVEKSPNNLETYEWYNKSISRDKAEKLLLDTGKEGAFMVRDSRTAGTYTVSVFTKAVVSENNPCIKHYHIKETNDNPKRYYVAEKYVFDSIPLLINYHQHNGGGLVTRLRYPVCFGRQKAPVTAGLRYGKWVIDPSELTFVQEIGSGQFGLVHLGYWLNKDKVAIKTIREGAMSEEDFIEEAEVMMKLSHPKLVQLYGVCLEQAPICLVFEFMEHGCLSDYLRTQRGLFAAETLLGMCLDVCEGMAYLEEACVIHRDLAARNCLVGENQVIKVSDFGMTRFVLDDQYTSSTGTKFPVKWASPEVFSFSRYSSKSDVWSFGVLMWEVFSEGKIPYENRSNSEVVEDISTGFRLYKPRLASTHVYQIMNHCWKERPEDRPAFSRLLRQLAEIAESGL
Conditions: at 1 µM

Compared with N#Cc1c(NC(=O)c2cccc3ccccc23)sc2c1CCCC2, CC1=C(C(=O)Nc2ccc3[nH]ncc3c2)C(c2ccc3ccccc3c2)CC(=O)N1 (stereo unspecified) is higher in inhibition: 1.28% for the first, 14.2% for the second.

First: COc1cc(C=NNc2ncnc3c2cnn3-c2ccccc2)ccc1O
Second: CN(C)c1cc2c(Nc3ccc4nc(Cc5ccccc5)[nH]c4c3)ncnc2cn1
The inhibition of the first is higher: 4.53% for the first, 1.51% for the second.

Compared with CC(C)=Cc1cccc2c1/C(=N/Nc1ccc(S(N)(=O)=O)cc1)C(=O)N2, CS(=O)(=O)Nc1ccc(N/C=C2\C(=O)Nc3ccccc32)cc1 is lower in inhibition: 4.66% for the first, 3.61% for the second.

Going from Cc1ccc(NC(=O)c2ccnc(N3CCCC3)c2)cc1-c1ccc(C(=O)NCC2CC2)cc1 to Cc1ccc(C(=O)NC2CCCCC2)cc1-c1ccc(C(=O)NCC2CC2)cc1, the inhibition rises from -1.06% to 2.35%.

First: Nc1nc(-c2ccc3c(c2)C(=Cc2cc(Br)c(O)c(Br)c2)C(=O)N3)cs1
Second: O=C1Nc2ccc(C(=O)c3ccco3)cc2C1=Cc1cc(Cl)c(O)c(Cl)c1
The inhibition of the first is lower: 1.31% for the first, 3.21% for the second.

First: CS(=O)(=O)CCNCc1ccc(-c2ccc3ncnc(Nc4ccc(OCc5cccc(F)c5)c(C(F)(F)F)c4)c3c2)o1
Second: CS(=O)(=O)CCN(CC#N)Cc1ccc(-c2ccc3ncnc(Nc4ccc(OCc5cccc(F)c5)c(Cl)c4)c3c2)o1
The inhibition of the first is higher: 0.72% for the first, -3.44% for the second.

Compared with COc1ccc(-c2coc3ncnc(N)c23)cc1, COc1ccc(-c2nn3ncccc3c2-c2ccnc(Nc3ccc(Cl)c(C(F)(F)F)c3)n2)cc1 is lower in inhibition: 1.48% for the first, 0.32% for the second.

Going from CCCN1CCC=C(c2ccc(Nc3nc(Nc4ccccc4C(N)=O)c4cc[nH]c4n3)c(C)c2)C1 to [O-][S+]1CCN(Cc2ccc(-c3ccc4ncnc(Nc5ccc(OCc6ccccc6)c(F)c5)c4c3)o2)CC1, the inhibition falls from 7.61% to 2.13%.

First: O=C1NC(=O)C(c2cccc(Cl)c2)=C1Nc1ccc(O)c(Cl)c1
Second: O=C1NC(=O)C(c2ccc(Cl)cc2)=C1Nc1ccc(Cl)c(C(=O)O)c1
The inhibition of the first is higher: 1.28% for the first, 0.04% for the second.

Compared with COc1cc2ncn(-c3cc(O[C@H](C)c4ccccc4Cl)c(C(N)=O)s3)c2cc1OC, COc1cc2ncn(-c3cc(O[C@@H](C)c4ccccc4Cl)c(C(N)=O)s3)c2cc1OC is lower in inhibition: 8.66% for the first, 3.19% for the second.

Going from c1cnn2ncc(-c3ccnc(Nc4ccc5c(c4)OCCO5)n3)c2c1 to Cc1nn(C)c2cc(N(C)c3ccnc(Nc4cccc(S(N)(=O)=O)c4)n3)ccc12, the inhibition rises from 5.82% to 8.33%.

Going from CCn1c(-c2nonc2N)nc2c(C#CC(C)(C)O)nc(CN3CCCC3)cc21 to CCn1c(-c2nonc2N)nc2c(C#CC(C)(C)O)nc(OC[C@@H](N)c3ccccc3)cc21, the inhibition rises from 0.72% to 0.95%.

First: CCn1c(-c2nonc2N)nc2ccncc21
Second: Cc1cccc(-c2n[nH]cc2-c2ccc3ncccc3n2)n1
The inhibition of the first is lower: 0.76% for the first, 1.48% for the second.

First: CNC(=O)c1cncc(/C=C/c2c(Cl)cccc2Cl)c1
Second: CC1=C(C(=O)Nc2ccc3[nH]ncc3c2)C(c2ccc(Cl)c(Cl)c2)CC(=O)N1 (stereo unspecified)
The inhibition of the first is lower: -1.73% for the first, 0.67% for the second.

First: Cc1nnc(-c2ccc(C)c(-c3ccc(C(=O)Nc4cccc(C#N)c4)cc3)c2)o1
Second: CC(=O)Nc1cccc(C#Cc2cncnc2Nc2ccc(OCc3cccc(F)c3)c(Cl)c2)n1
The inhibition of the first is higher: 0.58% for the first, 0.33% for the second.

Compared with COc1cc2ncn(-c3cc(OCc4ccccc4Cl)c(C(N)=O)s3)c2cc1OC, Fc1cccc(COc2ccc(Nc3ncnc4sc(-c5cccs5)cc34)cc2Cl)c1 is lower in inhibition: 3.19% for the first, 1.32% for the second.

CCN1CCC(CC(=O)Nc2n[nH]c3nc(-c4cccs4)c(Br)cc23)CC1 showed an inhibition of 0.48%.

Target: Tyrosine-protein kinase JAK1 (Homo sapiens) (UniProt P23458)
Sequence (P23458 whole entry): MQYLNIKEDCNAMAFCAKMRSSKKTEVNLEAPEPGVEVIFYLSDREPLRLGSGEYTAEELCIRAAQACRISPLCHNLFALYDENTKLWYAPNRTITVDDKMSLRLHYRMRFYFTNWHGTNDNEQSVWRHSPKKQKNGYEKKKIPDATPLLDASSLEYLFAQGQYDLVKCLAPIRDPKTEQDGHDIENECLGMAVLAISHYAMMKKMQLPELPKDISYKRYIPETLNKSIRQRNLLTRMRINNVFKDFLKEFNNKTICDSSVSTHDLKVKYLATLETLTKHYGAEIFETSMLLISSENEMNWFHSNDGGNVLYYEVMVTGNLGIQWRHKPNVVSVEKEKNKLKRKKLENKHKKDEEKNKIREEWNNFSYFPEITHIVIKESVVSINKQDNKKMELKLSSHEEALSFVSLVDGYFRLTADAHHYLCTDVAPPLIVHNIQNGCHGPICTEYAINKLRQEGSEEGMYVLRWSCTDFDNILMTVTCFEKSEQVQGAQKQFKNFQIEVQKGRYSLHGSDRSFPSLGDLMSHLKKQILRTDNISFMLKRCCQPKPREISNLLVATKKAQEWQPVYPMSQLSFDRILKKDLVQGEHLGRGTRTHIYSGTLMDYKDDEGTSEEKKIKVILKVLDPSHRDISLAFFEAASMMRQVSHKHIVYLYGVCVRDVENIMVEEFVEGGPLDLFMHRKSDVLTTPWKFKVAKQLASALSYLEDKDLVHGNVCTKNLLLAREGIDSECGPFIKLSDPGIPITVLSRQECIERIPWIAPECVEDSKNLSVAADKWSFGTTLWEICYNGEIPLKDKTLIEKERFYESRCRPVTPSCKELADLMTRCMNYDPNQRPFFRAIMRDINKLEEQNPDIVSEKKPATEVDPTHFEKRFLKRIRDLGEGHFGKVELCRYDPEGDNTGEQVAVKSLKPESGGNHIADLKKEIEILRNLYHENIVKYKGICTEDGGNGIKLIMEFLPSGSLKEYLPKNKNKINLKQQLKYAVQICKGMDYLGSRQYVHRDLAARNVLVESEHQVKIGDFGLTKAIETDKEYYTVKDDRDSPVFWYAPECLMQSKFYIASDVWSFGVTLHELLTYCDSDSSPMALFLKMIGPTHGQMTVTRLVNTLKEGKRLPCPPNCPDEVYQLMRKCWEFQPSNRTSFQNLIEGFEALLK
Conditions: at 0.1 µM

First: N#Cc1c(NC(=O)c2cccc3ccccc23)sc2c1CCCC2
Second: CC1=C(C(=O)Nc2ccc3[nH]ncc3c2)C(c2ccc3ccccc3c2)CC(=O)N1 (stereo unspecified)
The inhibition of the first is lower: 3.98% for the first, 4.05% for the second.

Going from COc1cc(C=NNc2ncnc3c2cnn3-c2ccccc2)ccc1O to CN(C)c1cc2c(Nc3ccc4nc(Cc5ccccc5)[nH]c4c3)ncnc2cn1, the inhibition rises from 2.76% to 5.67%.

First: CC(C)=Cc1cccc2c1/C(=N/Nc1ccc(S(N)(=O)=O)cc1)C(=O)N2
Second: CS(=O)(=O)Nc1ccc(N/C=C2\C(=O)Nc3ccccc32)cc1
The inhibition of the first is higher: 2.53% for the first, 0.26% for the second.

First: Cc1ccc(NC(=O)c2ccnc(N3CCCC3)c2)cc1-c1ccc(C(=O)NCC2CC2)cc1
Second: Cc1ccc(C(=O)NC2CCCCC2)cc1-c1ccc(C(=O)NCC2CC2)cc1
The inhibition of the first is lower: 4.61% for the first, 9.94% for the second.

First: Nc1nc(-c2ccc3c(c2)C(=Cc2cc(Br)c(O)c(Br)c2)C(=O)N3)cs1
Second: O=C1Nc2ccc(C(=O)c3ccco3)cc2C1=Cc1cc(Cl)c(O)c(Cl)c1
The inhibition of the first is lower: 0.76% for the first, 5.2% for the second.

First: CS(=O)(=O)CCNCc1ccc(-c2ccc3ncnc(Nc4ccc(OCc5cccc(F)c5)c(C(F)(F)F)c4)c3c2)o1
Second: CS(=O)(=O)CCN(CC#N)Cc1ccc(-c2ccc3ncnc(Nc4ccc(OCc5cccc(F)c5)c(Cl)c4)c3c2)o1
The inhibition of the first is higher: 3.98% for the first, 0.62% for the second.

First: COc1ccc(-c2coc3ncnc(N)c23)cc1
Second: COc1ccc(-c2nn3ncccc3c2-c2ccnc(Nc3ccc(Cl)c(C(F)(F)F)c3)n2)cc1
The inhibition of the first is lower: 0.98% for the first, 1.77% for the second.

Compared with CCCN1CCC=C(c2ccc(Nc3nc(Nc4ccccc4C(N)=O)c4cc[nH]c4n3)c(C)c2)C1, [O-][S+]1CCN(Cc2ccc(-c3ccc4ncnc(Nc5ccc(OCc6ccccc6)c(F)c5)c4c3)o2)CC1 is lower in inhibition: 2.14% for the first, 0.52% for the second.

First: O=C1NC(=O)C(c2cccc(Cl)c2)=C1Nc1ccc(O)c(Cl)c1
Second: O=C1NC(=O)C(c2ccc(Cl)cc2)=C1Nc1ccc(Cl)c(C(=O)O)c1
The inhibition of the first is higher: 2.54% for the first, -3.25% for the second.

Compared with COc1cc2ncn(-c3cc(O[C@H](C)c4ccccc4Cl)c(C(N)=O)s3)c2cc1OC, COc1cc2ncn(-c3cc(O[C@@H](C)c4ccccc4Cl)c(C(N)=O)s3)c2cc1OC is lower in inhibition: 8.61% for the first, 0.34% for the second.

Going from c1cnn2ncc(-c3ccnc(Nc4ccc5c(c4)OCCO5)n3)c2c1 to Cc1nn(C)c2cc(N(C)c3ccnc(Nc4cccc(S(N)(=O)=O)c4)n3)ccc12, the inhibition rises from 8.27% to 12.3%.

Going from CCn1c(-c2nonc2N)nc2c(C#CC(C)(C)O)nc(CN3CCCC3)cc21 to CCn1c(-c2nonc2N)nc2c(C#CC(C)(C)O)nc(OC[C@@H](N)c3ccccc3)cc21, the inhibition falls from 1.82% to -3.77%.

Going from CCn1c(-c2nonc2N)nc2ccncc21 to Cc1cccc(-c2n[nH]cc2-c2ccc3ncccc3n2)n1, the inhibition falls from 1.34% to -0.09%.

Compared with CNC(=O)c1cncc(/C=C/c2c(Cl)cccc2Cl)c1, CC1=C(C(=O)Nc2ccc3[nH]ncc3c2)C(c2ccc(Cl)c(Cl)c2)CC(=O)N1 (stereo unspecified) is higher in inhibition: 2.61% for the first, 5.41% for the second.

Compared with Cc1nnc(-c2ccc(C)c(-c3ccc(C(=O)Nc4cccc(C#N)c4)cc3)c2)o1, CC(=O)Nc1cccc(C#Cc2cncnc2Nc2ccc(OCc3cccc(F)c3)c(Cl)c2)n1 is higher in inhibition: 1.77% for the first, 3.25% for the second.

Compared with COc1cc2ncn(-c3cc(OCc4ccccc4Cl)c(C(N)=O)s3)c2cc1OC, Fc1cccc(COc2ccc(Nc3ncnc4sc(-c5cccs5)cc34)cc2Cl)c1 is lower in inhibition: 0.17% for the first, -0.79% for the second.

For CCN1CCC(CC(=O)Nc2n[nH]c3nc(-c4cccs4)c(Br)cc23)CC1, the inhibition was -7.81%.
